Molecules are shown by their SMILES. Results filed as inconclusive are left out. Entries that show only a call come without a potency. The source made the active and inactive calls. Calls follow the shape of the dose curve; as a rule, active = well fitted cell-killing curve with a large enough effect; inconclusive = small, poorly fitted or top-dose-only effect; inactive = flat fitted curve, though single readings scatter.
Potency is read from the fitted curve at half-maximal effect.

This assay in a line: Cell Viability - LYMP2-007 (AID 979).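 Also: cells exposed to compound for 24 h before reading; nearly all actives have a fitted effect of over 60% in size.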 To be noted: LYMP2-007 lymphoblastoid cell viability; series mostly up to 92.2 µM. An excerpt:
NIH Chemical Genomics Center [NCGC]
NIH Molecular Libraries Screening Centers Network [MLSCN]
National Institutes of Environmental Health Sciences [NIEHS]
National Toxicology Program [NTP]
We have developed a 1536-well cell-based assay for quantitative high throughput screening (qHTS) against a number of cell lines to determine in vitro cytotoxicity of small molecules. This particular assay uses a human lymphoblastoid cell line (LYMP2-007) purchased from Coriell Institute for Medical Research.
NCGC Assay Protocol Summary:
The CellTiter-Glo luminescent cell viability assay (Promega) is a homogeneous method to measure the number of viable cells in culture. The end point readout of this assay is based on quantitation of intracellular ATP, an indicator of metabolic activity, using the luciferase reaction. Luciferase catalyzes the oxidation of beetle Luciferin to oxyluciferin and light in the presence of ATP. The luminescent signal is proportional to amount of ATP present.
Using the CellTiter-Glo luminescent cell viability assay, the amount of cellular ATP was measured in the lymphoblastoid cell line with complete culture medium following compound treatment for 24 hours. The assay was performed in opaque white Kalypsys 1536-well plates. In the screen, tetraoctylammonium bromide was used as positive control. Library compounds were measured for their ability to cause acute toxicity in the cell line, as reflected by a decrease in intracellular ATP levels, in a concentration-dependent manner. […] AC50 values were determined from concentration-response data modeled with the standard Hill equation.
qHTS protocol for CellTiter Glo lymphoblastoid cellular assay
[Step] [Parameter] [Value] [Description]
1. Reagent; 5 uL; 2500 lymphoblastoid cells/well
2. Time; 5 hr; 37 C incubation
4. Controls; 23 nL; Tetraoctylammonium bromide 6.4pM to 92 uM
5. Time; 24 hr; 37 C incubation
6. Reagent; 5 uL; CellTiter Glo reagent
7. Time; 30 min; Room Temperature
8. Detection; Luminescence; Viewlux plate reader
Keywords: cell viability, cytotoxicity, lymphoblastoid cell line, luminescence, NTPHTS, NTPHTS_NCGC, NIEHS, DSSTox, MLSMR, MLSCN, NIH Roadmap, qHTS, NCGC
Take `CN(C)c1ccc(C(=C2C=CC(=[N+](C)C)C=C2)c2ccc(N(C)C)cc2)cc1`: the Potency was 2.51 µM (active).

With `N=C(N)c1ccc(OCCCCCOc2ccc(C(=N)N)cc2)cc1`, the Potency was 39.8 µM (active).

For the compound `NNC(=O)c1ccncc1`, the Potency entry is “inactive”.

For the compound `C[C@]12C=CC(=O)C=C1CC[C@@H]1[C@@H]2C(=O)C[C@@]2(C)[C@H]1CC[C@]2(O)C(=O)CO`, the Potency entry is “inactive”.

Turning to `Cc1ccnc2c1NC(=O)c1cccnc1N2C1CC1`, the Potency entry is “inactive”.

Consider `Cc1cc(NS(=O)(=O)c2ccc(N)cc2)no1`, for which the Potency entry was “inactive”.

Regarding `O=C(N[C@H](CO)[C@H](O)c1ccc([N+](=O)[O-])cc1)C(Cl)Cl`, the Potency result was “inactive”.

For `CC[C@H](C)C(=O)O[C@H]1C[C@@H](C)C=C2C=C[C@H](C)[C@H](CC[C@@H]3C[C@@H](O)CC(=O)O3)[C@H]21`, the Potency entry is “inactive”.

For the compound `NC(N)=NC(N)=NCCc1ccccc1`, the Potency result is “inactive”.

For the compound `O=C(O)c1cc(=O)[nH]c(=O)[nH]1`, the Potency entry is “inactive”.

On to `CC1=NN(c2ccccc2)C(=O)C1`, for which the Potency entry is “inactive”.

With `Cc1nnc(NS(=O)(=O)c2ccc(N)cc2)s1`, the Potency result was “inactive”.

As to `CCc1cc(C(N)=S)ccn1`, the Potency entry was “inactive”.

Turning to `Cc1noc(NS(=O)(=O)c2ccc(N)cc2)c1C`, the Potency entry was “inactive”.

For `Cc1ncc([N+](=O)[O-])n1CCO`, the Potency entry is “inactive”.
